Measurements reported in publication PMC5540273 (PLoS ONE, 2017).

Tests used:
Conditions in all cases: concentration: 1 μM, replicates: in singlicate; n = 1
PRKD3 = test system: PRKD3
PRKG1 = test system: PRKG1
PRKG2 = test system: PRKG2
PRKR = test system: T1, PRKR
T1 construct: gene EIF2AK2

PRKX = test system: PRKX
PRP4 = test system: PRP4
PYK2 = test system: T2, PYK2
T2 construct: gene PTK2B

QSK = test system: QSK
RAF1 = test system: RAF1
RET = test system: RET
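Note: KINOMEscan kinase panel screen.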

Row | SMILES | %Inh (PRKD3) [%] | %Inh (PRKG1) [%] | %Inh (PRKG2) [%] | %Inh (PRKR) [%] | %Inh (PRKX) [%] | %Inh (PRP4) [%] | %Inh (PYK2) [%] | %Inh (QSK) [%] | %Inh (RAF1) [%] | %Inh (RET) [%]
1 | N#CC1(c2cccc(C(=O)Nc3cccc(Oc4ccc5nc(NC(=O)C6CC6)sc5n4)c3)c2)CC1 | 0 | 16 | 0 | 7 | 0 | 21 | 0 | 18 | 100 | 100
2 | COc1cc(Nc2ccnc3cc(-c4ccncc4)ccc23)cc(OC)c1OC.Cl [GW494610] | 6 | 8 | 69 | 0 | 0 | 27 | 16 | 84 | 23 | 24
3 | Cn1cc(-c2ccc3c(c2)CCN3C(=O)Cc2cc(F)cc(C(F)(F)F)c2)c2c(N)ncnc21 [GSK2635225] | 18 | 0 | 16 | 15 | 6 | 16 | 0 | 10 | 11 | 35
4 | Nc1ncc(-c2ccc3nccc(-c4ccncc4)c3c2)cc1S(=O)(=O)N1CCCCC1 [GSK1693850] | 23 | 7 | 0 | 3 | 27 | 0 | 28 | 1 | 18 | 13
5 | O=C(Nc1n[nH]c2nc(-c3cccc(O)c3)ccc12)C1CC1 [SB-711805] | 0 | 21 | 35 | 100 | 0 | 0 | 11 | 18 | 6 | 0
6 | O=C(O)C(F)(F)F.O=c1[nH]ccc2nc(N[C@@H]3CCNC3)nc(Nc3ccc4c(c3)S(=O)(=O)CC4)c12 [GSK2181306] | 100 | 56 | 93.6 | 91.1 | 89 | 67 | 99.4 | 31 | 0 | 97.5
7 | Cc1ccc(C)c(NC(=O)Nc2ccc(C)c(-c3ccc(C(=O)Nc4ccncc4)cc3)c2)c1 [GSK1398473] | 38 | 31 | 0 | 14 | 20 | 0 | 0 | 8 | 89 | 23
8 | Cn1cc(-c2cnc(N)c3c(-c4ccc5c(c4)CCN5C(=O)Cc4ccccc4)csc23)cn1 [GSK2593074] | 0 | 0 | 0 | 8 | 0 | 0 | 6 | 1 | 0 | 34
9 | Cc1nn2c(=O)cc(N3CCO[C@H](C)C3)nc2n1Cc1cccc(Cl)c1Cl [GSK2373693] | 45 | 4 | 0 | 0 | 9 | 14 | 0 | 0 | 9 | 69
10 | Cc1ccc(NC(=O)c2ccnc(N3CCCCC3)c2)cc1-c1ccc(C(=O)NCC2CC2)cc1 [GW775610] | 0 | 73 | 0 | 3 | 5 | 0 | 5 | 0 | 85 | 5
11 | Fc1cc(Cl)ccc1Nc1ccnc2cc(-c3ccc(CN4CCOCC4)o3)ccc12 [GW560109] | 19 | 25 | 0 | 0 | 24 | 44 | 5 | 70 | 11 | 99.8
12 | Cc1ccc(O)cc1Nc1ccnc2ccc(C(C)(C)C)cc12 [GW856805] | 30 | 20 | 29 | 0 | 17 | 0 | 9 | 22 | 14 | 96
13 | Cl.O=C(Nc1ccc(Oc2ccc3[nH]c(NC(=O)c4ccco4)nc3c2)cc1)Nc1cc(C(F)(F)F)ccc1F [GW683134] | 37 | 12 | 0 | 0 | 20 | 27 | 10 | 0 | 94.7 | 99.9
14 | COC(=O)Nc1nc2ccc(Oc3ccc(CC(=O)Nc4cc(C(F)(F)F)ccc4F)cc3)cc2[nH]1 [GW680903] | 18 | 0 | 0 | 0 | 2 | 32 | 0 | 0 | 86 | 97.7
15 | COc1cc(Nc2nccc(N3CCC(NS(=O)(=O)c4ccc(NC(C)=O)cc4)CC3)n2)cc(OC)c1OC [GSK1379825] | 0 | 5 | 0 | 0 | 15 | 18 | 37 | 20 | 60 | 30
16 | O=C(Nc1n[nH]c2cc(-c3cccs3)ccc12)C1CC1 [SB-731284] | 7 | 8 | 22 | 0 | 0 | 7 | 0 | 44 | 9 | 0
17 | N#Cc1cnc2cc(-c3cnc(CNCCN4CCOCC4)s3)ccc2c1Nc1ccc(Oc2ccccc2)cc1 [GW664114] | 9 | 0 | 0 | 4 | 4 | 51 | 4 | 0 | 0 | 60
18 | CCNc1nccc(-c2c(-c3ccc(F)cc3)ncn2C2CCN(C)CC2)n1 | 36 | 0 | 0 | 0 | 0 | 0 | 0 | 0 | 0 | 0
19 | CN(c1ccc(NC(=O)Nc2cccc(Cl)c2)cc1)c1ccnc(N)n1.Cl [GW830707] | 0 | 0 | 0 | 0 | 0 | 12 | 0 | 15 | 17 | 50
20 | COc1cccc(CC(=O)N2CCc3cc(-c4cn(C)c5ncnc(N)c45)ccc32)c1 [GSK2608899] | 0 | 22 | 0 | 15 | 3 | 0 | 25 | 11 | 0 | 37
21 | Nc1ncnc2scc(-c3ccc(NC(=O)Cc4cc(F)ccc4F)cc3)c12.O=C(O)C(F)(F)F [SB-731254-M] | 14 | 0 | 0 | 15 | 14 | 26 | 21 | 32 | 10 | 23
22 | COc1cccc(NC(=O)NCCNc2ccnc(Nc3ccc(F)cc3)n2)c1 [GSK1379879] | 0 | 4 | 0 | 0 | 14 | 49 | 21 | 0 | 15 | 0
23 | Cc1cc(-c2c(-c3ccc(F)cc3)ncn2CCCN2CCOCC2)nc(N)n1 [SB-222517] | 0 | 0 | 0 | 16 | 0 | 0 | 10 | 23 | 0 | 13
24 | NCCC(NC(=O)c1cc(Br)c(-c2ccnc3[nH]ccc23)s1)c1ccccc1.O=C(O)C(F)(F)F.O=C(O)C(F)(F)F (centres unmarked) [GSK1307810] | 35 | 97.5 | 98.2 | 17 | 96.9 | 76 | 0 | 0 | 9 | 36
25 | CC(=O)Nc1cn2nc(Oc3cccc(NC(=O)c4cccc(C(F)(F)F)c4)c3)ccc2n1 | 0 | 11 | 13 | 4 | 0 | 0 | 7 | 0 | 99.8 | 100
26 | CN(C)CCOc1ccc(-c2cc(-c3ccc(Cl)c(O)c3)c(-c3ccncc3)[nH]2)cc1.Cl.Cl [SB-684387] | 15 | 11 | 80 | 11 | 17 | 15 | 0 | 3 | 88 | 60
27 | Cc1ccc(NC(=O)c2cccc(N3CCCCC3)c2)cc1-c1ccc(C(=O)NCC2CC2)cc1 [GSK1917008] | 100 | 31 | 0 | 0 | 26 | 4 | 0 | 8 | 88 | 10
28 | Cn1cc(-c2ccc3c(c2)CCN3C(=O)Cc2cc(F)cc(F)c2F)c2c(N)ncnc21 [GSK2634140] | 0 | 0 | 0 | 2 | 16 | 21 | 12 | 0 | 18 | 5
29 | COc1cc(Nc2nccc(N3CCC(NC(=O)Nc4ccc5c(c4)OCO5)C3)n2)cc(OC)c1OC (centres unmarked) [GSK1379766] | 0 | 0 | 0 | 0 | 33 | 50 | 15 | 3 | 0 | 28
